The source of these data is PubChem BioAssay.

Unmarked numbers belong to inactive results. No rule for the calls is given here.

For this assay, the target named is Pantothenate synthetase (Mycobacterium tuberculosis (strain ATCC 25618 / H37Rv)) (UniProt P9WIL5). Put plainly: Recombinant Mtb pantothenate synthetase (PanC) inhibitors, coupled enzyme, confirmatory (AID 375).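 Also: 0% = full reaction with vehicle and 100% = no enzyme background.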 As to conditions: coupled enzyme assay; at 10 µM, hits give high values.
Pantothenate synthetase (Mycobacterium tuberculosis (strain ATCC 25618 / H37Rv)), sequence (P9WIL5 whole entry, looked up): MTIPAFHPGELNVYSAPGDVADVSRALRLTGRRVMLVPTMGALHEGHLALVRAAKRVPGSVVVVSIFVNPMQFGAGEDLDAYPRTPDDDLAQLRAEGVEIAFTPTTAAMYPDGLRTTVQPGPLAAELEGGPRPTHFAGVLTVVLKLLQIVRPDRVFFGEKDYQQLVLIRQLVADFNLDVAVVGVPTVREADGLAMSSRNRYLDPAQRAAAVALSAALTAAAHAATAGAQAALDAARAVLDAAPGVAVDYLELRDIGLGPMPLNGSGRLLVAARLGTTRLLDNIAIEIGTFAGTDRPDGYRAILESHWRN

As usually defined, the inhibition is how much of the control response was suppressed. As for `Cn1c(=O)c(=O)n(C)c2cc(S(=O)(=O)Nc3ccc4c(c3)OCCO4)ccc21`, the inhibition was 6%. The result for `CC(=O)NC(CCS(C)(=O)=O)C(=O)Nc1cccc(C)c1` (stereo unspecified) reads 3%; that for `CN(C)c1nc(N)nc(-c2nc3ccccc3s2)n1`, 0%.

For the compound `COc1ccccc1-c1cc2nc(C)c(CCC(=O)NCc3ccco3)c(C)n2n1`, the inhibition is 0%. The result for `CCc1cccc2c3c([nH]c12)C(CC)(CC(=O)O)OCC3` (stereo unspecified) reads 0%; that for `O=C(COC(=O)CCc1c[nH]c2ccccc12)NC1CCS(=O)(=O)C1` (stereo unspecified), 3%.

Consider `CCOC(=O)C1CSc2[nH]c(=O)sc2C1c1ccccc1` (stereo unspecified), for which the inhibition was 0%.

Consider `COC(=O)C1=C(C)NC(C)=C(C(=O)OC)C1c1cc2cc(C)ccc2[nH]c1=O`, for which the inhibition was 3%.

With `CCOC(=O)c1cnc2c(OC)cccc2c1N1CCN(c2ccc(OC)cc2)CC1`, the inhibition was 0%. To `CCOC(=O)c1[nH]c(C)c(C(=O)NCC2CCCO2)c1C` (stereo unspecified) belongs 0%.

On to `CCOc1cc(C)c(Cl)cc1S(=O)(=O)N(C)C`, for which the inhibition is 5%.

`O=C(NC(C(=O)c1ccccc1)n1ccc(=O)[nH]c1=O)c1ccccc1` (stereo unspecified): the inhibition is 0%. The result for `COc1cccc(-c2nc(CS(=O)(=O)CC(=O)N3CCN(c4ccccn4)CC3)c(C)o2)c1` reads 5%; that for `CN(C)CCCN1c2ccccc2CCc2ccccc21`, 2%; that for `CCN1C(=O)c2cccc3c(NC(=O)c4ccc5c(c4)OCCO5)ccc1c23`, 0%.

`CCN(CC)C(=O)Oc1ccc(NC(C)=O)cc1`: the inhibition was 0%.
